# Test results published in PubChem BioAssay (EPA / NIEHS).
# Values joined by “and” are separate entries in the source; they are usually repeats but may differ in a detail not shown here. Equal values may be shown once. Records with an inconclusive call do not appear. A structure can be active in one record and inactive in another. Active and inactive are the calls of the source. How the source made its calls, unless noted: active means hit-call score of the fitted dose curve at least 0.9, where 1 is the maximum; inactive means score below 0.9.
# Assays:
# [1] = read-out: Interleukin-8 (IL8), CXCL8 (gene 3576); experiment: BSK_3C_IL8: BioMAP Diversity Plus: 3C Assay for Interleukin-8 (IL8) Biomarker Activity (AID 2283020); conditions: primary human endothelial cells (HUVEC); actives raise or lower the signal
# Method in brief: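 Human vascular endothelial cells (umbilical vein) in the 3C system; IL-8 level detected by ELISA at 24 h post-dose, with DMSO as baseline.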
# [2] = read-out: Monokine induced gamma interferon (MIG), CXCL9 (gene 4283); experiment: BSK_3C_MIG: BioMAP Diversity Plus: 3C Assay for Monokine induced gamma interferon (MIG) Biomarker Activity (AID 2283021); conditions: primary human endothelial cells (HUVEC); actives raise or lower the signal;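 on AC50: MIG protein level measured by immunoassay in the treated endothelial cultures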
# Method in brief: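 After 24 h of treatment, human umbilical vein endothelial cultures (3C system) had their MIG biomarker level determined by ELISA, with DMSO serving as negative control.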
# [3] = biological target: human Vitamin D Receptor (VDR), VDR (gene 7421) (UniProt P11473); experiment: ATG_VDR_TRANS: Attagene TRANS-FACTORIAL HepG2 Assay for human Vitamin D Receptor (VDR) (AID 2283022; active means hit-call score of the fitted dose curve at least 0.9, where 1 is the maximum)
# Sequence of human Vitamin D Receptor (VDR), VDR (gene 7421) (P11473 whole entry, looked up, the tested form may be a part): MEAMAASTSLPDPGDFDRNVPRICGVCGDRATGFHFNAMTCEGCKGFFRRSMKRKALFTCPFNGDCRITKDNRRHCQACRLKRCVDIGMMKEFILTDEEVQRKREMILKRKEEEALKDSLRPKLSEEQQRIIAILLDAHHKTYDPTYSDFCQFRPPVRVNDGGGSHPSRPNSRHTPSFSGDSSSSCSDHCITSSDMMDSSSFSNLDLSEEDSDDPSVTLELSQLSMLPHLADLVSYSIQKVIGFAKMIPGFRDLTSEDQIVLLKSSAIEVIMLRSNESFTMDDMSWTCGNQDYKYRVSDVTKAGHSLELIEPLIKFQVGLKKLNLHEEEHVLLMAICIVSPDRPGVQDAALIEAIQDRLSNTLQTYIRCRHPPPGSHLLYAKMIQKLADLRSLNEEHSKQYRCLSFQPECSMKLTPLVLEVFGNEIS
# Method in brief: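 Fluorescence of labelled reporter cDNA fragments, resolved by capillary electrophoresis, gives mRNA induction after 24 h treatment of HepG2 cells carrying transfected Gal4-fusion reporter units. Activity is fitted in the positive direction with DMSO as baseline.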
# [4] = BSK_3C_SRB: Viability Assessment in the BioMAP Diversity Plus: 3C Assay (AID 2283023); conditions: primary human endothelial cells (HUVEC);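 further: cells read 24 h after compound dosing; fitted both ways against DMSO so a hit may be signal rise or drop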
# Method in brief: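 Cells were dosed with chemical, cultured 24 h, fixed with 10% TCA, stained with 0.1% SRB and read at 560 nm. Human umbilical vein endothelium was used; DMSO served as negative control and baseline.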
# [5] = read-out: Matrix Metallopeptidase 1 (MMP1), MMP1 (gene 4312); experiment: BSK_BE3C_MMP1: BioMAP Diversity Plus: BE3C Assay for Matrix Metallopeptidase 1 (MMP1) Biomarker Activity (AID 2283024); conditions: primary human bronchial epithelial cells; actives raise or lower the signal
# Method in brief: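 Dose cells, wait 24 h, run MMP1 ELISA; cells are human bronchial epithelial primaries. Both increases and decreases relative to DMSO counted.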
# [6] = read-out: Pselectin, SELP (gene 6403); experiment: BSK_4H_Pselectin: BioMAP Diversity Plus: 4H Assay for Pselectin Biomarker Activity (AID 2283026); conditions: primary human endothelial cells (HUVEC); actives raise or lower the signal
# Method in brief: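 Human vascular endothelium from umbilical vein; P-selectin measured by ELISA at 24 h post-dose, with cytotoxicity checked by sulforhodamine B total-protein staining in parallel cultures (0.1% SRB after 10% TCA fixation, read at 560 nm).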
# [7] = BSK_4H_SRB: Viability Assessment in the BioMAP Diversity Plus: 4H Assay (AID 2283027); conditions: primary human endothelial cells (HUVEC);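 further: cells exposed to compound for 24 h before staining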;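 on AC50: curves fitted both ways versus DMSO so AC50 may be loss or gain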
# Method in brief: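 Absorbance at 560 nm of SRB-stained total protein served as the viability read-out in confluent primary human umbilical vein endothelium 24 h after chemical treatment. Curves were fitted bidirectionally against DMSO as negative control.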
# [8] = BSK_BE3C_SRB: Viability Assessment in the BioMAP Diversity Plus: BE3C Assay (AID 2283028); conditions: primary human bronchial epithelial cells;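 further: measured 24 h after chemical dosing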;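 on AC50: fitted both ways so AC50 may mark signal gain or loss versus DMSO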
# Method in brief: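 Overt cytotoxicity was assessed as total protein in confluent human primary bronchial epithelial cultures 24 h after chemical addition, using 0.1% sulforhodamine B staining read at 560 nm.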
# [9] = read-out: Thrombomodulin, THBD (gene 7056); experiment: BSK_3C_Thrombomodulin: BioMAP Diversity Plus: 3C Assay for Thrombomodulin Biomarker Activity (AID 2283029); conditions: primary human endothelial cells (HUVEC); actives raise or lower the signal
# Method in brief: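 Thrombomodulin ELISA, human primary HUVEC, 24 h post-dose; data fitted in both directions relative to DMSO.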
# [10] = BSK_3C_Vis: BioMAP Diversity Plus: 3C Assay for Morphology Visualization (AID 2283025); conditions: primary human endothelial cells (HUVEC);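 further: fitted both ways so gain or loss versus DMSO counts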;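 on AC50: light microscopy image of cell morphology used as background control; cells imaged 24 h after dosing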
# Method in brief: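 Endothelial cells from human umbilical vein were treated with test chemicals for 24 h and inspected by light microscopy for changes in cell conformation.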
smiles,measurement,setting,value
O=C(F)C1(F)C(F)(F)C(F)(F)C(F)(F)C(F)(F)C1(F)F,outcome,[1],inactive
same,outcome,[2],inactive
same,outcome,[3],inactive
same,outcome,[4],inactive
same,outcome,[5],inactive
same,outcome,[6],inactive
same,outcome,[7],inactive
same,outcome,[8],inactive
same,outcome,[9],inactive
O=C1C=CC(=O)N1c1ccc(Cc2ccc(N3C(=O)C=CC3=O)cc2)cc1,AC50,[1],7.33 µM (active)
same,AC50,[2],12 µM (active)
same,outcome,[3],inactive
same,AC50,[4],11.5 µM (active)
same,AC50,[5],4.99 µM (active)
same,AC50,[10],5.63 µM (active)
same,AC50,[6],7.11 µM (active)
same,AC50,[7],12.1 µM (active)
same,AC50,[8],3.04 µM (active)
same,AC50,[9],11.3 µM (active)
C=CC(=O)OCC(F)(F)C(F)(F)C(F)(F)C(F)(F)C(F)(F)C(F)(F)C(F)(F)C(F)F,outcome,[1],inactive
same,outcome,[2],inactive
same,outcome,[3],inactive
same,outcome,[4],inactive
same,outcome,[5],inactive
same,outcome,[6],inactive
same,outcome,[7],inactive
same,outcome,[8],inactive
same,AC50,[9],5.95 µM (active) and 19.2 µM (active)
FC(F)(F)C(F)(F)C(F)(F)C(F)(F)C(F)(F)C(F)(F)CC[Si](Cl)(Cl)Cl,outcome,[1],inactive
same,outcome,[2],inactive
same,outcome,[3],inactive
same,outcome,[4],inactive
same,outcome,[5],inactive
same,outcome,[6],inactive
same,outcome,[7],inactive
same,outcome,[8],inactive
same,outcome,[9],inactive
CNS(=O)(=O)C(F)(F)C(F)(F)C(F)(F)C(F)(F)C(F)(F)C(F)(F)C(F)(F)C(F)(F)F,outcome,[1],inactive
same,outcome,[2],inactive
same,outcome,[3],inactive
same,outcome,[4],inactive
same,outcome,[5],inactive
same,outcome,[6],inactive
same,AC50,[7],29.8 µM (active)
same,outcome,[7],inactive
same,outcome,[8],inactive
same,outcome,[9],inactive
CCN(CC)c1ccc(C=O)c(O)c1,outcome,[1],inactive
same,outcome,[2],inactive
same,outcome,[3],inactive
same,outcome,[4],inactive
same,outcome,[5],inactive
same,outcome,[10],inactive
same,outcome,[6],inactive
same,outcome,[7],inactive
same,outcome,[8],inactive
same,outcome,[9],inactive
CN(C(=O)C(F)(F)C(F)(F)C(F)(F)F)[Si](C)(C)C,outcome,[1],inactive
same,outcome,[2],inactive
same,outcome,[3],inactive
same,outcome,[4],inactive
same,outcome,[5],inactive
same,outcome,[6],inactive
same,outcome,[7],inactive
same,outcome,[8],inactive
same,outcome,[9],inactive
NS(=O)(=O)C(F)(F)C(F)(F)C(F)(F)C(F)(F)C(F)(F)C(F)(F)F,outcome,[1],inactive
same,outcome,[2],inactive
same,outcome,[3],inactive
same,AC50,[4],49.4 µM (active) and 44.3 µM (active)
same,AC50,[5],30 µM (active) and 33.2 µM (active)
same,outcome,[6],inactive
same,AC50,[7],37.2 µM (active) and 30 µM (active)
same,outcome,[8],inactive
same,outcome,[9],inactive
O=C(O)C(F)(F)C(F)(F)C(F)(F)C(=O)O,outcome,[1],inactive
same,outcome,[2],inactive
same,outcome,[3],inactive
same,outcome,[4],inactive
same,outcome,[5],inactive
same,outcome,[6],inactive
same,outcome,[7],inactive
same,outcome,[8],inactive
same,outcome,[9],inactive
CC(C)CCCC(C)CCO (stereo not drawn),outcome,[1],inactive
same,outcome,[2],inactive
same,outcome,[3],inactive
same,AC50,[4],33.8 µM (active)
same,outcome,[5],inactive
same,AC50,[10],39.6 µM (active)
same,AC50,[6],31.2 µM (active)
same,AC50,[7],28.8 µM (active)
same,AC50,[8],7.28 µM (active)
same,outcome,[9],inactive
CCN(CC)c1ccc(N=Nc2ccccc2)cc1,AC50,[1],20 µM (active)
same,outcome,[2],inactive
same,outcome,[3],inactive
same,AC50,[4],12.1 µM (active)
same,outcome,[5],inactive
same,AC50,[10],8.8 µM (active)
same,AC50,[6],11.3 µM (active)
same,AC50,[7],20 µM (active)
same,outcome,[8],inactive
same,outcome,[9],inactive
NC(=O)C(F)(F)C(F)(F)C(F)(F)C(F)(F)C(N)=O,outcome,[1],inactive
same,outcome,[2],inactive
same,outcome,[3],inactive
same,outcome,[4],inactive
same,outcome,[5],inactive
same,outcome,[6],inactive
same,outcome,[7],inactive
same,outcome,[8],inactive
same,outcome,[9],inactive
Brc1nc2ccccc2s1,outcome,[1],inactive
same,outcome,[2],inactive
same,outcome,[3],inactive
same,outcome,[4],inactive
same,outcome,[5],inactive
same,outcome,[10],inactive
same,outcome,[6],inactive
same,outcome,[7],inactive
same,outcome,[8],inactive
same,outcome,[9],inactive
OCC(F)(F)C(F)(F)C(F)(F)C(F)(F)C(F)(F)C(F)(F)C(F)(F)C(F)(F)CO,outcome,[1],inactive
same,outcome,[2],inactive
same,outcome,[3],inactive
same,AC50,[4],24.6 µM (active)
same,outcome,[4],inactive
same,AC50,[5],8.5 µM (active)
same,outcome,[5],inactive
same,AC50,[6],9.58 µM (active)
same,outcome,[6],inactive
same,AC50,[7],36.5 µM (active)
same,outcome,[7],inactive
same,outcome,[8],inactive
same,outcome,[9],inactive
CC(=O)c1ccccc1N,outcome,[3],inactive
CCCCCCCCCCCCC[N+](C)(C)Cc1ccccc1,outcome,[3],inactive
CC(C)(C)C(=O)C1C(=O)c2ccccc2C1=O,outcome,[3],inactive
CCCCOC(=O)[C@H](C)O,outcome,[3],inactive
C=CCOC(=O)CC(C)C,outcome,[3],inactive
c1ccc(C[P+](c2ccccc2)(c2ccccc2)c2ccccc2)cc1,outcome,[3],inactive
Nc1c(Br)cc([N+](=O)[O-])cc1Br,outcome,[3],inactive
O=S(=O)(Cl)C(F)(F)C(F)(F)C(F)(F)C(F)(F)C(F)(F)C(F)(F)C(F)(F)C(F)(F)F,AC50,[1],30 µM (active) and 35.3 µM (active)
same,outcome,[2],inactive
same,AC50,[4],49.3 µM (active) and 55.6 µM (active)
same,AC50,[5],7.12 µM (active) and 7.23 µM (active)
same,outcome,[6],inactive
same,AC50,[7],45.9 µM (active)
same,outcome,[7],inactive
same,AC50,[8],43.9 µM (active) and 30.7 µM (active)
same,AC50,[9],30 µM (active) and 44.8 µM (active)
OCCCc1cccnc1,outcome,[3],inactive
CCCCOC(=O)C(C)O (stereo not drawn),outcome,[3],inactive
OCCCCl,outcome,[3],inactive
CCn1c2ccccc2c2ccccc21,outcome,[3],inactive
CCCCCCCCn1sc(Cl)c(Cl)c1=O,outcome,[3],inactive
Cc1ccc2c(c1)OCC(=O)CO2,outcome,[3],inactive
O=C1C=CC(=O)N1c1ccccc1,outcome,[3],inactive
CCCCCCCCCc1ccc(OCCO)cc1,outcome,[3],inactive
NC(=O)C(F)(F)C(F)(F)C(F)(F)C(F)(F)C(F)(F)C(F)(F)C(F)(F)F,outcome,[1],inactive
same,outcome,[2],inactive
same,outcome,[4],inactive
same,outcome,[5],inactive
same,outcome,[6],inactive
same,outcome,[7],inactive
same,outcome,[8],inactive
same,outcome,[9],inactive
